Structures are written as SMILES. A number with no mark means an inactive call. Active and inactive are the calls of the source. No rule for the calls is given here.
Potency is read from the fitted curve at half-maximal effect.

The subject of this test is HIV-1 nucleocapsid protein NCp7 (binding to TG oligonucleotide). Put plainly: HIV Nucleocapsid (AID 346).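 Also: potency is for inhibitors that block NC binding and lower polarization.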 The following applies: HIV-1 NC / fluorescein-TGTGTGTG probe, fluorescence polarization. A digest of the protocol:
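10 nM TG4xF probe with 100 nM nucleocapsid protein in high-salt Hepes pH 7.5 (250mM NaCl) containing 1uM ZnCl2 and reducing agents. Compound inhibition of binding was read as fluorescein polarization after 1 hr at room temperature.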
On to `CS(=O)(=O)N1CCC2(CC1)CN(Cc1ccc(C#N)cc1)C2`, for which the Potency is over 20 µM.

For `Clc1ccccc1-c1nc(N2CCNCC2)c2ccccc2n1`, the Potency was over 20 µM.

Take `COCCn1c(=O)c(CCc2ccccc2)nc2cnc(Oc3ccccc3)nc21`: the Potency is over 20 µM.

For the compound `O=C(Oc1ccccc1)N1CCC2(CC1)CCN(c1ncccn1)CC2`, the Potency is over 20 µM.

For the compound `CN(C)C(=O)c1ccc(-c2nc(NCc3cccnc3)c3ccccc3n2)cc1`, the Potency is over 20 µM.

With `CC(=O)N1CCC2(CC1)CCN(c1ccccn1)CC2`, the Potency was over 4 µM.

For `CC(C)NC(=O)N1CCCC2(CCN(S(=O)(=O)c3ccccc3)CC2)C1`, the Potency was over 4 µM.

With `COc1ccccc1CNc1cc(-c2c(C)noc2C)ncn1`, the Potency is over 20 µM.

In the case of `COc1cccc(Nc2ncc3nc(-c4cccs4)c(=O)n(CCC#N)c3n2)c1`, the Potency was over 20 µM.

Regarding `N#Cc1cccc(NC(=O)N2CC[C@@]3(CCCN(C(=O)c4csnn4)C3)C2)c1`, the Potency was over 20 µM.

For the compound `O=c1c(-c2ccccc2)nc2cncnc2n1Cc1ccccc1Cl`, the Potency was over 20 µM.

As to `COCCn1c(=O)c(-c2ccccc2)nc2cnc(N3CCN(C)CC3)nc21`, the Potency is over 20 µM.

In the case of `COc1ccc(-n2c(=O)c(-c3cccs3)nc3cnc(Nc4ccccc4)nc32)cc1`, the Potency is 4.01 µM (active).

Regarding `Clc1ccccc1-c1ccc2ncnc(NCc3cccnc3)c2c1`, the Potency was over 20 µM.

For `CN1CCN(c2nc(-c3cccc(NS(C)(=O)=O)c3)nc3ccccc23)CC1`, the Potency was over 20 µM.

These data come from PubChem BioAssay (NCATS).
